High-throughput results (PubChem)
CXXC DNA block – MLL CXXC-DNA interaction inhibition; MLL-CXXC / FITC-HOXA9 DNA fluorescence polarization; 290,000 compounds, 0.037% hits; Potency, µM (doses to about 115 µM), without a hit: at the highest dose activity change, negative = inhibition, actives largely listed as inhibitors; AID 2662; Q03164; active = well fitted inhibition curve with a large enough effect in the polarisation, with a control signal flat, not every such curve was filed as active; inconclusive = small, poorly fitted or top-dose-only effect, or effect the other way, or a change in a side signal; inactive = no such curve, though single readings can be large or run the other way; the % refers to the polarisation; note: potency is the fitted concentration of half-maximal effect
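Steps: dispense CXXC domain solution (7 uM) → pin compounds or unlabeled HOX-A9 DNA control → 5 min ambient → add FLSN-HOX-A9 solution (50 nM) → spin → 30 min ambient → fluorescence polarization. Tris pH 7.5/NaCl/DTT/BSA buffer.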
Menin-MLL FL inh – menin-MLL binding inhibition, fluorescein peptide; Fluorescence polarization, fluorescein-MLL peptide displacement from menin; FP activity change, % at 61.4 µM; 290,000 tested, under 10 active; active = well fitted curve in the direction sought with a large enough effect in the polarisation, not every such curve was filed as active; inconclusive = small, poorly fitted or top-dose-only effect, or effect the other way, or a change in a side signal; inactive = no such curve, though single readings can be large or run the other way; the % refers to the polarisation; note: % of control where 0% means no effect
Menin MLL FP TR – displaces Texas Red mutant MLL peptide from human menin; O00255; Menin + Texas Red MLL mutant peptide, fluorescence polarization; Potency, µM (series often up to 61.6 µM), for inactives: at the top dose FP activity change, negative = inhibition, usual class: inhibitors; 270,000 compounds, 0.23% hits; AID 1768; active = well fitted inhibition curve with a large enough effect in the polarisation, with a control signal flat, not every such curve was filed as active; inconclusive = small, poorly fitted or top-dose-only effect, or effect the other way, or a change in a side signal; inactive = no such curve, though single readings can be large or run the other way; the % refers to the polarisation; note: potency is the fitted concentration of half-maximal effect; % of control where 0% means no effect
RGS12 GoLoco inh – RGS12 GoLoco-Gai1 interaction inhibition; P63096; Gai1:RGS12 GoLoco peptide FP, rhodamine, 10 min; Potency, µM (series often up to 61.6 µM), inactives show top-dose activity, negative = inhibition, most hits filed as inhibitors; 230,000 compounds, 0.44% hits; active = well fitted inhibition curve with a large enough effect, not every such curve was filed as active; inactive = no such curve, though single readings can be large or run the other way; note: potency is the fitted concentration of half-maximal effect; % is set by controls: 0 for no effect and ±100 for the full control effect; nearly all actives have a fitted effect of over 30% in size
Target sequence (P63096 whole entry, looked up): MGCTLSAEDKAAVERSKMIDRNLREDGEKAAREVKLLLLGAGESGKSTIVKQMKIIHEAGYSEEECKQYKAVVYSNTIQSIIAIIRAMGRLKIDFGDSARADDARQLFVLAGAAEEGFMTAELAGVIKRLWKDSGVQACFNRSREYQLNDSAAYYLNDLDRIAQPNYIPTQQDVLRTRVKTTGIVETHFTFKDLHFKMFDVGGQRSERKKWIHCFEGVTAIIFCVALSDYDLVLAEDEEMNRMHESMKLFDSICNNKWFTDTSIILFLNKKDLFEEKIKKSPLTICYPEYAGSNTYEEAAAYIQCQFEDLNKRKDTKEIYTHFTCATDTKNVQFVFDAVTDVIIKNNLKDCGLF
Numbers without * were called inactive; ? = inconclusive; · = no result shown; ! = not confirmed by another sample; [ ] = remark or other dose. Only a selection was taken, and hits are over-represented in it overall.

SMILES	CXXC DNA block	Menin-MLL FL inh	Menin MLL FP TR	RGS12 GoLoco inh
COc1ccc(C(=O)Nc2ccccc2C(=O)NC(Cc2ccc(O)cc2)C(=O)NNC(=O)c2ccccc2Cl)cc1 (configuration not stated)	8%	3	28µM*	14%
Cn1ccc(-c2ccccc2)n1	?	-4	-16%	6%
COc1ccc(-c2nn(-c3ccccc3)cc2/C=N/NS(=O)(=O)c2ccccc2)cc1	7%	1	?	-3%
COC(=O)c1cc(=O)c(O)c2c(O)c(O)ccc2c1	·	0	?	2.8µM*
CCn1cc([N+](=O)[O-])c(C(=O)N2N=C(c3ccc4ccccc4c3)CC2c2cc(Br)ccc2O)n1 (configuration not stated)	18%	-3	11µM*	-2%
CCOC(=O)C1=C(CSc2nc(CC)c(C)cc2C#N)OC(N)=C(C#N)C1c1ccccc1 (configuration not stated)	21%	15	-2%	6%
O=C(N/N=C\c1ccccc1O)c1ccccc1O	·	?	?	11%
Cc1nc(COC(=O)c2cc(O)c3ccccc3c2O)cs1	-5%	1	?	25µM*
CCNc1ncc2nc(C)c(=O)n(CCOC)c2n1	·	0	6%	-3%
N#Cc1cccc(-c2cncnc2-n2ccnc2)c1	·	0	3%	-19%
CC[n+]1cccc(-c2nc3ccccc3s2)c1	-8%	-3	9%	10µM*
O=c1cc(-c2ccc(O)cc2)oc2cc(O[C@@H]3O[C@H](CO)[C@H](O)[C@H](O)[C@H]3O)cc(O)c12	·	-2	-22%	·
O=C(NCCO)Nc1ccc2nc(-c3ccco3)c(-c3ccco3)nc2c1	35µM*	?	?	-31%
CCC1CN2CCC1CC2[C@@H](NC(=S)Nc1cc(C(F)(F)F)cc(C(F)(F)F)c1)c1cccc2ccc(OC)cc12 (some centres not stated)	·	0	3%	5%
CCOC(=O)C1=C(CSc2nc(-c3ccccc3)ccc2C#N)OC(N)=C(C#N)C1c1ccc(OC)cc1 (configuration not stated)	40%	?	14µM*	41%
Cc1c(N(C)CS(=O)(=O)O)c(=O)n(-c2ccccc2)n1C	0%[51.4 µM]	3	4%	28µM*!
Cc1ccc(Nc2nc(=O)c3cccnc3s2)cc1	-1%	-1	4%	7%
Cc1cc(N2CCOCC2)nc(N)n1	6%	-1	-1%	-1%
CN(c1ccccc1)S(=O)(=O)c1ccc(NC(=O)c2ccc(-c3ccccc3)cc2)cc1	31%	1	28µM*	23%
O=C(N/N=C\C=C\c1ccc2c(c1)OCO2)C1COc2cc3ccccc3cc2O1 (configuration not stated)	-3%	5	20µM*	3%
CCC[N+](C)(C)C(C)C(OC(C)=O)c1ccccc1 (configuration not stated)	5%	1	·	7.9µM*
CC(S)C(=O)NCC(=O)O (configuration not stated)	7%	5	0%	10µM*
COc1cccc(C2=Nn3c(nnc3-c3ccccc3C)SC2)c1	·	-4	-20%	·
CC(C)(C)c1ccc(-c2cn(-c3ccc(Br)cc3)c3[n+]2CCCS3)cc1	13%	-12	?	35µM*
OC(COCc1ccccc1)Cn1cnc2ccccc21 (configuration not stated)	3%	0	-5%	4%
SMILES	CXXC DNA block	Menin-MLL FL inh	Menin MLL FP TR	RGS12 GoLoco inh
COc1cc(/C=C(/C#N)C(=O)Nc2ccccc2)ccc1OCc1ccc(C(=O)O)cc1	-6%	5	48%	4%
O[C@@H](c1cc(-c2ccc(Cl)cc2)nc2ccccc12)C1CCCCN1 (some centres not stated)	·	·	·	1%[14.2 µM]
CC(=O)c1cc(O)c2ccccc2c1O	?	?	?	14µM*
CCOC(=O)CC1(C)OCC(C[N+]2(C)CCCCC2)O1 (configuration not stated)	4%	-4	10%	11µM*
Cn1c2c(c(=O)c3ccccc31)C[C@@H](O)C(C)(C)O2	·	-3	13%	2%
COc1ccc(/C=N/Nc2cc(C)nc3ccc(Br)cc23)cc1	-10%	-22	16µM*	·
CCCCOc1ccc(C2OC34CCCCC3C(C#N)(C#N)C2(C#N)C(=N)O4)cc1 (configuration not stated)	9%	?	·	25µM*
COC(=O)NC(c1ccccc1)c1c[nH]c2ccc(OC)cc12 (configuration not stated)	·	-1	10%	-3%
O=C(Nc1ccc(NC(=O)c2ccc(S(=O)(=O)c3ccccc3)cc2)cc1)c1ccccc1	36%	3	10µM*	5%
COc1ccc(C2CC(c3ccccc3)=NN2C(=O)COC(=O)c2cc(S(=O)(=O)N3CCOCC3)ccc2Cl)cc1 (configuration not stated)	0%	3	-3%	13µM*
COc1ccc(OC)c(Nc2nc(=O)c3cccnc3s2)c1	12%	4	?	25µM*
CO/N=C(/C(=O)N[C@@H]1C(=O)N2C(C(=O)O)=CCS[C@H]12)c1csc(N)n1	6%	3	4%	·
COc1ccc(NCc2ccc(OC)c(Cn3ccnc3)c2)c(OC)c1	11%	4	13µM*	·
Cc1n[nH]c(C)c1N1C(=O)c2cccc3c(N4CCCCCC4)ccc(c23)C1=O	?	?	?	20µM*
NC(=O)NOC[C@@H]1NC(=O)NC1=O	·	·	·	8%[14.2 µM]
CC1(C)CC(N2CCCC2)=CC(=[N+]2CCCC2)C1	-2%	3	7%	2µM*
Cc1cc(O)ccc1N=Cc1c(C(F)(F)F)[nH][nH]c1=O	-3%	-2	?	7.1µM*
CCOC(=O)NNc1ccc2nonc2c1[N+](=O)[O-]	40µM*	-2	·	-33%
O=[N+]([O-])c1ccc(Cl)c2c1C1C=CCC1C(c1ccccn1)N2 (configuration not stated)	-12%	-7	?	-2%
COc1cc(/C=N/NC(=O)c2cc(-c3cccn3C)n[nH]2)cc(OC)c1OC	0%	6	16%	5%
CC(=O)N1CCN(c2ccc(NCc3cccs3)cc2)CC1	0%	0	28µM*	-2%
